Shown are actives, neighbours in structure and some others; about 6.3% of the full set was active somewhere.
HepG2 tox-1 – kills HepG2 cells in TGF-b inhibitor counter-screen. HepG2 CAGA-GFP viability, ATP luminescence, 18 h. Potency, µM (top dose mostly 46.1 µM), for inactives: top-dose activity change, negative = cytotoxicity, hits mostly cytotoxic. actives 0.76% (n = 410,000)
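HepG2 CAGA-GFP cells (1000/well, DMEM with 1% FBS) received compound, then TGF-beta at 500 pg/mL final, and were incubated 18 hours at 37 degrees C. Viability was read by CellTiter-Glo luminescence. Media-only wells were set as complete cell-killing and DMSO as no toxicity.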
RORg inh – ROR gamma (mouse) transcription inhibition. AID 2551. Potency, µM (highest dose often 53.6 µM), for the others: top-dose activity change, negative = inhibition, hits mostly inhibitors. P51450. Drosophila S2 Gal4-RORgamma UAS-luciferase reporter, 20 h. actives 5.4% (n = 310,000); note: % is set by controls: 0 for no effect and ±100 for the full control effect; nearly all actives have a fitted effect of over 60% in size
Target sequence (P51450 whole entry, looked up, the tested form may be a part): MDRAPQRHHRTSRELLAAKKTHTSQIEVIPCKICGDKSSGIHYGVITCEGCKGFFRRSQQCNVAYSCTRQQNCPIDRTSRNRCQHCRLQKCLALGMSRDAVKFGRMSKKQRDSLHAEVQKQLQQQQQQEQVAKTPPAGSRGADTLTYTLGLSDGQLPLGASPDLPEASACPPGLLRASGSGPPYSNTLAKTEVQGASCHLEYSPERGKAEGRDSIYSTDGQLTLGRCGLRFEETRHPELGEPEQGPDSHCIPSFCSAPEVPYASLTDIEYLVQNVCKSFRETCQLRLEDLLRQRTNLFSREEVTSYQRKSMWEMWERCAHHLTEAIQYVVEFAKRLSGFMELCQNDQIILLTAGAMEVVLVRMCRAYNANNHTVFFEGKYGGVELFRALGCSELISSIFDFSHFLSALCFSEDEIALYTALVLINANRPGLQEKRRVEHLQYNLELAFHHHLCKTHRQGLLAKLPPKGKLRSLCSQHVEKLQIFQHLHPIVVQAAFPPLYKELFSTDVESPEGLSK
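Stable Schneider cell line, Gal4 DNA-binding domain fused to ROR gamma, UAS-luciferase. Cmpd 1 hr RT → CuSO4 700 uM final → 20 hr RT → luciferase reagent 10 min → luminescence.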
TGFb inhibitor – inhibitors of TGF-b signaling; HepG2 CAGA-GFP TGF-b/SMAD3 reporter, GFP fluorescence, 18 h; TGF-beta stimulated, 500 pg/mL final; Potency, µM (highest dose often 46.1 µM), without a hit: at the top dose activity, negative = inhibition, hits mostly inhibitors; actives 1.2% (n = 410,000); note: % is set by controls: 0 for no effect and ±100 for the full control effect; nearly all actives have a fitted effect of over 65% in size
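Using HEPG2 CAGA-GFP reporter cells at 1000 cells/well, we pinned test compounds, stimulated with recombinant TGF-beta (500 pg/mL final) and measured total well GFP after 18 h.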
ATXN2 expr inh – inhibitors of ATXN2 expression | HEK-293 ATXN2-luciferase reporter, luminescence, 24 h | Potency, µM (top dose mostly 57 µM), inactives show top-dose activity change, negative = inhibition, hits mostly inhibitors | actives 0.72% (n = 360,000); note: % is set by controls: 0 for no effect and ±100 for the full control effect; nearly all actives have a fitted effect of over 55% in size
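ATXN2-luciferase reporter cells (luciferase flanked by upstream and downstream ATXN2 gene portions) were treated 24 h at 37 °C with compounds at up to 57 uM. SteadyGlo luminescence gave expression; GF-AFC fluorescence gave viability.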
VP16 counter – counter-screen for ROR gamma inhibitors: Gal4-VP16 reporter | Drosophila S2 Gal4-VP16 UAS-luciferase, luminescence, 20 h | Potency, µM (top dose mostly 53.6 µM), without a hit: top-dose activity, negative = inhibition, usual class: inhibitors | actives 3.5% (n = 310,000) | AID 2546;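 note: Gal4-VP16 expression switched on by copper sulfate through the metallothionein promoter; % is set by controls: 0 for no effect and ±100 for the full control effect; nearly all actives have a fitted effect of over 50% in size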
S2 tox – reduces viability in counter-screen for ATXN expression inhibitors; actives 0.49% (n = 400,000); S2 cells (HEK-293 line with an ATXN2-luciferase reporter) viability, CellTiter-Fluor protease fluorescence, 24 h; Potency, µM (top dose mostly 56.7 µM), actives largely listed as cytotoxic; note: nearly all actives have a fitted effect of over 40% in size
TGFb CAGA inh – TGF-b pathway inhibition, cherry-pick retest. actives 63% (n = 1,600). Potency, µM (titrated, usually from 46.1 µM), without a hit: at the highest dose activity, negative = inhibition, actives largely listed as inhibitors. shares compounds with TGFb inhibitor. AID 720534. HepG2 CAGA-GFP TGF-b reporter, GFP fluorescence, 18 h; cells stimulated with TGF-beta, 500 pg/mL; note: % is set by controls: 0 for no effect and ±100 for the full control effect; nearly all actives have a fitted effect of over 65% in size
HepG2 tox-2 – HepG2 cytotoxicity, TGF-b inhibitor counterscreen. HepG2 CAGA-GFP viability, ATP luminescence, 18 h; cells stimulated with TGF-beta, 500 pg/mL. Potency, µM (doses to about 46.1 µM), for the others: at the highest dose activity, negative = cytotoxicity, most hits filed as inhibitors. shares compounds with TGFb inhibitor. actives 27% (n = 1,600); note: % is set by controls: 0 for no effect and ±100 for the full control effect; nearly all actives have a fitted effect of over 70% in size
TGFb CCL64 inh – blocks TGF-b signaling in CCL64 reporter cells; shares compounds with TGFb inhibitor; CCL64 CAGA-GFP reporter, TGF-b stimulated, GFP fluorescence, 18 h; Potency, µM (doses to about 46.1 µM), without a hit: at the top dose activity, negative = inhibition, actives largely listed as inhibitors; actives 41% (n = 1,600); AID 720536; note: nearly all actives have a fitted effect of over 65% in size
TGFb COP inh – TGF-b inhibition validated with COP promoter. shares compounds with TGFb inhibitor. HepG2 COP-GFP TGF-b reporter, GFP fluorescence, 18 h; cells stimulated by added recombinant TGF-beta. Potency, µM (top dose mostly 46.1 µM), without a hit: at the top dose activity, negative = inhibition, most hits filed as inhibitors. actives 3% (n = 1,600). AID 720537; note: nearly all actives have a fitted effect of over 70% in size
Numbers without * were called inactive; [ ] = another dose, or the depositor's remark. Calls come from the whole dose curve; as a rule, active = well fitted curve in the direction sought with a large enough effect; inconclusive = small, poorly fitted or top-dose-only effect, or another doubt; inactive = no such curve, though single readings can be large; an effect the other way counts as inactive or inconclusive. Potency is the fitted concentration of half-maximal effect.

Results for CCOc1ccccc1NC(=O)c1c(C)cc(C)nc1SCC(=O)c1cccc(OC)c1 ?
HepG2 tox-1: -57%; TGFb inhibitor: -21%; ATXN2 expr inh: -17%; S2 tox: inconclusive

Results for CC1CCN(C(=O)c2[nH]cnc2C(=O)NCc2ccccc2)CC1 ?
HepG2 tox-1: 3%; TGFb inhibitor: inconclusive; ATXN2 expr inh: 11%; S2 tox: inactive; TGFb CAGA inh: -7%; HepG2 tox-2: 4%; TGFb CCL64 inh: 1%; TGFb COP inh: -2%

How did COc1cc(C(=O)NCc2ccco2)c(Br)c(OC)c1OC do in these assays?
HepG2 tox-1: -38%; RORg inh: 13%; TGFb inhibitor: -10%; ATXN2 expr inh: 4%; VP16 counter: 3%; S2 tox: inactive

What do the screens show for `Cc1ccc(C(=O)N[C@H](C(=O)Nc2ccc(N3CCOCC3)cc2)C(C)C)cc1`?
HepG2 tox-1: -1%; TGFb inhibitor: -11%; ATXN2 expr inh: -12%; S2 tox: inconclusive

What do the screens show for `CCC(C)c1ccc(OCC(=O)Nc2cccc(-c3nc4ncccc4o3)c2)cc1` (configuration not stated)?
HepG2 tox-1: -24%; TGFb inhibitor: inconclusive; ATXN2 expr inh: inconclusive; S2 tox: inconclusive

What do the screens show for `CCOC(=O)Cc1csc(NC(=O)CSC2=NCCS2)n1`?
HepG2 tox-1: -25%; RORg inh: 30%; TGFb inhibitor: -12%; ATXN2 expr inh: 5%; VP16 counter: -12%; S2 tox: inactive

What do the screens show for `Cc1ccccc1OCCNC(=O)c1ccccc1Sc1ccccc1C#N`?
HepG2 tox-1: -26%; RORg inh: 24%; TGFb inhibitor: 10µM*; ATXN2 expr inh: 0%; VP16 counter: 8%; S2 tox: inactive; TGFb CAGA inh: -25%; HepG2 tox-2: -6%; TGFb CCL64 inh: -16%; TGFb COP inh: -1%

What do the screens show for `COc1cccc(C2=CC(c3ccccc3O)NC(C)(C)N2)c1` (configuration not stated)?
HepG2 tox-1: -5%; TGFb inhibitor: -2%

Results for N#Cc1ccc(CN2CCCC3(CCN(C(=O)c4ccncc4)CC3)C2)cc1 ?
RORg inh: -8%; VP16 counter: 10%

What do the screens show for `COc1ccc(CCNC(=O)c2cnn(-c3nccc(-c4cccs4)n3)c2C)cc1OC`?
S2 tox: inactive

How did CCc1ccc(C(=O)c2cn(CC(=O)Nc3cc(OC)ccc3OC)c3nc(C)ccc3c2=O)cc1 do in these assays?
HepG2 tox-1: -1%; TGFb inhibitor: -5%; ATXN2 expr inh: -10%; S2 tox: inactive

How did O=C(NC1CCCCC1)C(c1cccnc1)N(C(=O)CCl)c1cccc(Cl)c1 (configuration not stated) do in these assays?
HepG2 tox-1: 22µM*; RORg inh: 13µM*; TGFb inhibitor: 10µM*; ATXN2 expr inh: 20µM*; VP16 counter: inconclusive; S2 tox: 11µM*; TGFb CAGA inh: 5.8µM*; HepG2 tox-2: 9.2µM*; TGFb CCL64 inh: 4.6µM*; TGFb COP inh: inconclusive

What do the screens show for `COc1ccccc1NC(=S)N(CCCN1CCOCC1)Cc1cn(C)c2ccccc12`?
HepG2 tox-1: -4%; RORg inh: inconclusive; TGFb inhibitor: 0%; ATXN2 expr inh: inconclusive; VP16 counter: -9%; S2 tox: inactive

What do the screens show for `COc1ccc(Cl)cc1NC(=O)c1cc(=O)c2cc(C)cc(C)c2o1`?
HepG2 tox-1: 21%; TGFb inhibitor: -1%; ATXN2 expr inh: 0%; S2 tox: inactive

What do the screens show for `CCOC(=O)c1ccc2c(c1)nc(C1CCN(S(=O)(=O)c3cccs3)CC1)n2CC`?
HepG2 tox-1: -17%; RORg inh: -10%; TGFb inhibitor: inconclusive; ATXN2 expr inh: inconclusive; VP16 counter: -14%; S2 tox: inconclusive; TGFb CAGA inh: inconclusive; HepG2 tox-2: inconclusive; TGFb CCL64 inh: -10%; TGFb COP inh: 25%

What do the screens show for `Clc1ccc2c(NCc3ccccn3)ccnc2c1`?
HepG2 tox-1: -30%; RORg inh: -1%; TGFb inhibitor: 13µM*; ATXN2 expr inh: -29%; VP16 counter: -1%; S2 tox: inactive; TGFb CAGA inh: 2.1µM*; HepG2 tox-2: -26%; TGFb CCL64 inh: 8.2µM*; TGFb COP inh: -1%

Results for CCOC(=O)c1cc([N+](=O)[O-])sc1NC(=O)c1ccc(S(=O)(=O)N2CC3(C)CC2CC(C)(C)C3)cc1 (configuration not stated) ?
HepG2 tox-1: 6%; RORg inh: 16%; TGFb inhibitor: inconclusive; ATXN2 expr inh: -25%; VP16 counter: -2%; S2 tox: inconclusive; TGFb CAGA inh: inconclusive; HepG2 tox-2: inconclusive; TGFb CCL64 inh: inconclusive; TGFb COP inh: -8%

Results for COc1ccc(C(=O)N/N=C/c2ccc(OC)c(OS(=O)(=O)c3ccccc3)c2)cc1 ?
HepG2 tox-1: -16%; RORg inh: 17%; TGFb inhibitor: -18%; ATXN2 expr inh: -28%; VP16 counter: 2%; S2 tox: inactive

Results for COc1nc(OC)nc(Oc2ccc(Cl)cc2[N+](=O)[O-])n1 ?
HepG2 tox-1: -4%; RORg inh: -8%; TGFb inhibitor: 10%; ATXN2 expr inh: 4%; VP16 counter: 5%; S2 tox: inactive

Bioassay records: PubChem BioAssay, National Center for Advancing Translational Sciences (NCATS)
